Experimental data as given in PubChem BioAssay AID1159580 (chemical genetic matrix, 2015).
Where “and” joins values, the source holds several entries; their conditions need not be identical. Equal values may be shown once. Screen size: about 5,500 compounds; about 2,000 (36%) were called active. About 18% were inconclusive and are not listed. Rule as the data show it: active = normalized growth mostly below about 0.91 (no sharp cut-off); inconclusive = no clear call, values can overlap the other calls; inactive = mostly above about 0.92. The list shows a part of the results.

Experiment: chemical genetic growth profiling, strain panel (AID 1159580);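 also: tested at 20 µM; growth read once vehicle control cultures reached saturation at 30 °C; 1 = growth at the plate median or of vehicle wells; lower values mean less growth of the strain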
Settings: S. cerevisiae deletion strains, growth OD

Measured: normalized growth

COc1cc2occc2c2oc(=O)ccc12
inactive: locus YAL021C, strain ccr4, stronger effect = lower value 1.01 | locus YAL026C, strain drs2, stronger effect = lower value 0.984 | locus YAL030W, strain snc1, stronger effect = lower value 1.01 | locus YBL061C, strain skt5, stronger effect = lower value 0.992 | locus YBR009C, strain hhf1, stronger effect = lower value 0.982 | locus YBR021W, strain FUR4, stronger effect = lower value 0.965 | locus YBR023C, strain chs3, stronger effect = lower value 1 | locus YBR171W, strain sec66, stronger effect = lower value 1.02 | locus YBR229C, strain ROT2, stronger effect = lower value 0.949 | locus YBR231C, strain swc5, stronger effect = lower value 0.962 | locus YBR279W, strain paf1, stronger effect = lower value 1.01 | locus YCL011C, strain gbp2, stronger effect = lower value 1.01 | locus YCL016C, strain dcc1, stronger effect = lower value 0.972 | locus YCL029C, strain bik1, stronger effect = lower value 0.931 | locus YCL069W, strain vba3, stronger effect = lower value 1.03 | locus YCR088W, strain abp1, stronger effect = lower value 1.02 | locus YDL005C, strain med2, stronger effect = lower value 1.01 | locus YDL035C, strain GPR1, stronger effect = lower value 0.92 | locus YDL040C, strain nat1, stronger effect = lower value 1.02 | locus YDL074C, strain BRE1, stronger effect = lower value 0.842 | locus YDL101C, strain DUN1, stronger effect = lower value 0.939 | locus YDL185W, strain tfp1, stronger effect = lower value 0.936 | locus YDR001C, strain nth1, stronger effect = lower value 1.01 | locus YDR069C, strain doa4, stronger effect = lower value 0.98 | locus YDR137W, strain rgp1, stronger effect = lower value 1.06 | locus YDR159W, strain sac3, stronger effect = lower value 1.01 | locus YDR162C, strain NBP2, stronger effect = lower value 0.873 | locus YDR297W, strain sur2, stronger effect = lower value 0.998 | locus YDR318W, strain mcm21, stronger effect = lower value 0.948 | locus YDR334W, strain swr1, stronger effect = lower value 0.969 | locus YDR335W, strain msn5, stronger effect = lower value 0.968 | locus YDR388W, stronger effect = lower value 0.979 | locus YDR392W, strain spt3, stronger effect = lower value 0.792 | locus YDR502C, strain sam2, stronger effect = lower value 0.984 | locus YEL003W, strain gim4, stronger effect = lower value 0.985 | locus YEL037C, strain rad23, stronger effect = lower value 1 | locus YEL061C, strain CIN8 (second series), stronger effect = lower value 1 | locus YER015W, strain faa2, stronger effect = lower value 1 | locus YER016W, strain bim1, stronger effect = lower value 1.02 | locus YER110C, stronger effect = lower value 0.936 | locus YER111C, strain swi4, stronger effect = lower value 1.02 | locus YER155C, strain BEM2, stronger effect = lower value 0.992 | locus YER167W, strain BCK2, stronger effect = lower value 0.967 | locus YFR010W, strain ubp6, stronger effect = lower value 0.957 | locus YGL078C, strain dbp3, stronger effect = lower value 1.02 | locus YGL086W, strain mad1, stronger effect = lower value 0.964 | locus YGL167C, strain pmr1, stronger effect = lower value 1.02 | locus YGL173C, strain kem1, stronger effect = lower value 1.01 | locus YGL227W, strain vid30, stronger effect = lower value 1.03 | locus YGL240W, strain doc1, stronger effect = lower value 0.92 | locus YGL248W, strain PDE1, stronger effect = lower value 0.964 | locus YGL253W, strain hxk2, stronger effect = lower value 1.01 | locus YGR078C, strain PAC10, stronger effect = lower value 0.95 | locus YGR135W, strain pre9, stronger effect = lower value 0.99 | locus YGR252W, strain gcn5, stronger effect = lower value 0.865 | locus YHR013C, strain ard1, stronger effect = lower value 1.08 | locus YHR027C, strain rpn1, stronger effect = lower value 0.998 | locus YHR030C, strain SLT2, stronger effect = lower value 0.982 and 0.967 | locus YHR079C, strain IRE1 (second series), stronger effect = lower value 0.984 | locus YHR079C, strain IRE1, stronger effect = lower value 0.958 | locus YHR094C, strain hxt1, stronger effect = lower value 0.975 | locus YHR129C, strain ARP1, stronger effect = lower value 0.98 | locus YHR142W, strain chs7, stronger effect = lower value 0.961 | locus YHR200W, strain rpn10, stronger effect = lower value 0.93 | locus YIL066C, strain RNR3, stronger effect = lower value 0.925 | locus YIL073C, strain SPO22, stronger effect = lower value 0.944 | locus YIL125W, strain kgd1, stronger effect = lower value 0.99 | locus YIR030C, strain dcg1, stronger effect = lower value 0.979 | locus YJL092W, strain hpr5, stronger effect = lower value 1.02 | locus YJL095W, strain BCK1 (second series), stronger effect = lower value 0.998 | locus YJL095W, strain BCK1, stronger effect = lower value 0.942 and 0.974 | locus YJL115W, strain asf1, stronger effect = lower value 0.991 | locus YJL134W, strain LCB3, stronger effect = lower value 0.967 | locus YJL154C, strain vps35, stronger effect = lower value 1.02 | locus YJL164C, strain tpk1, stronger effect = lower value 0.983 | locus YJL166W, strain qcr8, stronger effect = lower value 1.02 | locus YJL168C, strain set2, stronger effect = lower value 0.976 | locus YJL187C, strain SWE1 (second series), stronger effect = lower value 0.968 | locus YJL187C, strain SWE1, stronger effect = lower value 1.02 | locus YJR066W, strain TOR1, stronger effect = lower value 0.917 | locus YKL009W, strain mrt4, stronger effect = lower value 0.944 | locus YKL068W, stronger effect = lower value 1 | locus YKL085W, strain MDH1 (second series), stronger effect = lower value 0.991 | locus YKL085W, strain MDH1, stronger effect = lower value 0.991 | locus YKL160W, strain elf1, stronger effect = lower value 1.01 | locus YKL190W, strain CNB1, stronger effect = lower value 0.985 | locus YKR026C, strain gcn3, stronger effect = lower value 1.03 | locus YKR091W, strain srl3, stronger effect = lower value 1.02 | locus YLL001W, strain dnm1, stronger effect = lower value 1 | locus YLL026W, stronger effect = lower value 1.02 | locus YLL041C, strain sdh2, stronger effect = lower value 1 | locus YLR027C, strain aat2, stronger effect = lower value 1.01 | locus YLR039C, strain RIC1, stronger effect = lower value 1 | locus YLR058C, strain SHM2, stronger effect = lower value 0.976 | locus YLR102C, strain apc9, stronger effect = lower value 0.985 | locus YLR113W, strain HOG1, stronger effect = lower value 1 | locus YLR221C, strain rsa3, stronger effect = lower value 1.02 | locus YLR258W, strain gsy2, stronger effect = lower value 1.03 | locus YLR262C, strain YPT6 (second series), stronger effect = lower value 1.02 | locus YLR262C, strain YPT6, stronger effect = lower value 1.06 | locus YLR268W, strain sec22, stronger effect = lower value 0.887 | locus YLR342W, strain FKS1 (second series), stronger effect = lower value 0.944 | locus YLR342W, strain FKS1, stronger effect = lower value 1.02 | locus YLR370C, strain arc18, stronger effect = lower value 1.03 | locus YLR384C, strain iki3, stronger effect = lower value 1.01 | locus YLR418C, strain cdc73, stronger effect = lower value 0.914 | locus YML016C, strain PPZ1, stronger effect = lower value 0.956 | locus YML120C, strain ndi1, stronger effect = lower value 1.04 | locus YML124C, strain tub3, stronger effect = lower value 0.982 | locus YMR058W, strain fet3, stronger effect = lower value 0.988 | locus YMR078C, strain ctf18, stronger effect = lower value 0.967 | locus YMR125W, strain sto1, stronger effect = lower value 1.02 | locus YMR129W, stronger effect = lower value 1.04 | locus YMR205C, strain PFK2, stronger effect = lower value 1.03 | locus YMR223W, strain ubp8, stronger effect = lower value 0.957 | locus YMR231W, strain pep5, stronger effect = lower value 1.01 | locus YMR307W, strain GAS1, stronger effect = lower value 0.932 | locus YNL067W, strain RPL9B, stronger effect = lower value 0.99 | locus YNL071W, strain lat1, stronger effect = lower value 1 | locus YNL183C, strain NPR1, stronger effect = lower value 0.935 | locus YNL209W, strain ssb2, stronger effect = lower value 0.995 | locus YNL233W, strain BNI4, stronger effect = lower value 0.942 | locus YNL250W, strain rad50, stronger effect = lower value 0.936 | locus YNL271C, strain bni1, stronger effect = lower value 0.97 | locus YNL298W, strain CLA4, stronger effect = lower value 0.915 | locus YNL307C, strain MCK1, stronger effect = lower value 0.959 | locus YNL322C, strain KRE1 (second series), stronger effect = lower value 0.998 | locus YNL322C, strain KRE1, stronger effect = lower value 0.99 | locus YNR049C, strain mso1, stronger effect = lower value 1.03 | locus YNR052C, strain pop2, stronger effect = lower value 0.988 | locus YOL012C, strain htz1 0.958 | locus YOL147C, strain pex11, stronger effect = lower value 0.952 | locus YOR001W, strain rrp6, stronger effect = lower value 0.985 | locus YOR061W, strain CKA2, stronger effect = lower value 0.939 | locus YOR069W, strain VPS5, stronger effect = lower value 0.984 | locus YOR070C, strain gyp1, stronger effect = lower value 0.995 | locus YOR080W, strain dia2, stronger effect = lower value 1.01 | locus YOR083W, strain WHI5, stronger effect = lower value 0.955 | locus YOR106W, strain vam3, stronger effect = lower value 0.987 | locus YOR136W, strain idh2, stronger effect = lower value 0.957 | locus YOR144C, strain elg1, stronger effect = lower value 0.95 | locus YOR231W, strain MKK1, stronger effect = lower value 0.983 | locus YOR265W, strain rbl2, stronger effect = lower value 0.996 | locus YOR270C, strain vph1, stronger effect = lower value 0.934 | locus YOR290C, strain snf2, stronger effect = lower value 0.963 | locus YOR316C, strain cot1, stronger effect = lower value 0.99 | locus YPL051W, strain arl3, stronger effect = lower value 0.992 | locus YPL078C, strain atp4, stronger effect = lower value 0.987 | locus YPL106C, strain sse1, stronger effect = lower value 0.921 | locus YPL240C, strain hsp82, stronger effect = lower value 1.01 | locus YPL256C, strain CLN2, stronger effect = lower value 1.03 | locus YPR119W, strain clb2, stronger effect = lower value 0.992 | locus YPR141C, strain kar3, stronger effect = lower value 1 | locus YPR167C, strain met16, stronger effect = lower value 0.995 | strain wtn01, stronger effect = lower value 0.902
active: locus YDL192W, strain arf1, stronger effect = lower value 0.887 | locus YDR101C, strain arx1, stronger effect = lower value 0.897 | locus YDR195W, strain ref2 1.29 [resistant] | locus YER155C, strain BEM2 (second series), stronger effect = lower value 0.821 | locus YJL129C, strain trk1, stronger effect = lower value 1.17 [resistant] | locus YKR001C, strain vps1, stronger effect = lower value 0.877 | locus YLR320W, strain mms22, stronger effect = lower value 0.857 | locus YLR357W, strain rsc2, stronger effect = lower value 1.16 [resistant] | locus YLR371W, strain rom2, stronger effect = lower value 0.861 | locus YML032C, strain rad52, stronger effect = lower value 0.836 | locus YNL248C, strain rpa49, stronger effect = lower value 0.681 | locus YOR184W, strain ser1, stronger effect = lower value 0.836 | locus YPR163C, strain tif3, stronger effect = lower value 0.911
